We go through twelve compounds from the supplement of paper PMC8047044.

In this experiment the test system is Neuro-2a. The experiment is described as follows: neurite formation score, plate-normalized to DMSO control mean 5.04 (score (0-8 scale)); higher = more or longer neurites. The note with it: 1 µM. The method, then:
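Neuro-2a mouse neuroblastoma cells in PLL-coated 96-well plates were pre-treated for 1 h in DMEM(+) with each kinase inhibitor at 1 µM, then switched to serum-free DMEM(-) with inhibitor to induce neurite outgrowth and fixed about 2-3 h later. Three blinded observers scored neurite formation from 0 (no neurites) to 8 (long neurites on almost all cells).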
In turn, `N#CC(C#N)=Cc1ccc(O)c(O)c1` returned a neurite formation score of 4.91. As for `COc1ccc2c(c[n+](C)c3c4cc5c(cc4ccc23)OCO5)c1OC` [Chelerythrine Chloride], the neurite formation score stood at 4.57. In the case of `CC(C)(C)c1cc(C=C(C#N)C#N)cc(C(C)(C)C)c1O` [Tyrphostin 9], the neurite formation score turned out to be 4.96.

`COC[C@H]1OC(=O)c2coc3c2[C@@]1(C)C1=C(C3=O)[C@@H]2CCC(=O)[C@@]2(C)C[C@H]1OC(C)=O` [Wortmannin] registered a neurite formation score of 4.63. The same measure for `CCN1CCN(C(=O)Cc2ccc(Nc3ncc(F)c(Nc4ccc(C(=O)Nc5ccccc5Cl)cc4)n3)cc2)CC1` [Aurora A Inhibitor I]: 3.69; for `Cc1ccccc1-n1c(Cn2cnc3c(N)ncnc32)nc2cccc(C)c2c1=O`: 5.21; for `COc1ccc(N(C(=O)Oc2c(C)cccc2C)c2ccnc(Nc3ccc(N4CCN(C)CC4)cc3)n2)c(OC)c1`: 3.88. In turn, `CC(C)(C)c1cc(C=C(C#N)C#N)cc(Br)c1O` gave a neurite formation score of 4.24. The value for `Cn1cc(C2=C(c3cn(C4CCN(Cc5ccccn5)CC4)c4ccccc34)C(=O)NC2=O)c2ccccc21` was 3.91. For the compound `O=c1[nH]c2ccccc2n1C1CCN(Cc2ccc(-c3[nH]c4cc5ncnc5cc4nc3-c3ccccc3)cc2)CC1` [AKT inhibitor VIII], the neurite formation score amounted to 4.91. The same measure for `COc1cc([C@@H]2c3cc4c(cc3[C@H](O)[C@H]3COC(=O)[C@@H]23)OCO4)cc(OC)c1OC`: 4.24; for `O=c1[nH]c2ccc(Cl)cc2c(N[C@@H]2CN3CCC2CC3)c1-c1nc2ccccc2[nH]1`: 5.96.
